aSyn 5UTR act: Activators via SNCA 5'UTR binding, MLPCN; alpha-synuclein 5'UTR reporter, activators screen; activity score, % (tested at 7.5 µM), hits read low; 7.1% of 300,000 active; AID 1814, 2009; in the data active = activity score below about -60%
* = called active by the depositor. A selection follows.

SMILES | aSyn 5UTR act
Cc1ccsc1/C=N/NC(=O)c1cccs1 | -109*
Cc1ccc(NC(=O)/C=C/c2ccc3c(c2)OCO3)nc1 | -109*
CC1CCc2nc(NC(=O)CN3CCOCC3)sc2C1 (stereo not given) | -92*
CCC(=O)Nc1nnc(/C=C/c2ccccc2)s1 | -138*
O=C(O)c1cc(NN=C2CCN(Cc3ccccc3)CC2)ccc1Cl | -202*
S=c1[nH]nc(C2CCCCC2)n1/N=C/C(Cl)=C\c1ccccc1 | -75*
Cc1cc(C)cc(Oc2ncnc3c2ncn3Cc2c(Cl)cccc2Cl)c1 | 35
Cc1[nH]n(-c2ccccc2)c(=O)c1N=Nc1cccc([N+](=O)[O-])c1 | -71*
Cc1cc(O)c(C(=O)Cc2csc(C)n2)c(O)c1 | -132*
CC(C)(C)c1ccc(NC(=O)c2c(F)cccc2Cl)cc1 | -101*
CCOC(=O)c1ccc(NC(=S)Nc2ccccc2)cc1 | -147*
CCCCCCn1cnc2c(oc3nc4c(cc32)CCCC4)c1=O | -108*
CN=c1sc(C(=O)Nc2cccc(Cl)c2)cc(=O)n1C | -140*
O=C(Nc1ccc(NC(=O)c2ccc([N+](=O)[O-])o2)cc1Cl)c1ccco1 | -173*
COc1ccc(C(=O)/C=C/c2ccc(F)cc2)c(OC(=O)c2ccc([N+](=O)[O-])cc2)c1 | -122*
CCN(CC)CCN(C(=O)/C=C/c1cccs1)c1nc2ccc(C)cc2s1 | -79*
CSc1nc(N)n2nc(-c3ccccc3)cc2n1 | -119*
Cc1ccnc(NC(=O)C2CCN(S(=O)(=O)c3ccc(Cl)c(C(F)(F)F)c3)CC2)c1 | -63*
CCCC(=O)Nc1ccc(C(=O)/C=C/c2ccc(SC)cc2)cc1 | -70*
CNc1nc(-c2ccc([N+](=O)[O-])cc2)cs1 | -135*
Cc1nc(N)sc1N=Nc1ccc(F)cc1 | -107*
CC(=O)c1sc(Nc2nc3ccc(F)cc3s2)nc1C | -216*
CC(=O)c1cnc2cc(-c3ccc(Cl)cc3)nn2c1C | -95*
O=[N+]([O-])c1ccccc1/C=C/c1ccc2ccccc2n1 | -138*
CCCc1sc(N/N=C/c2ccccn2)nc1-c1ccc(Br)cc1 | 82
SMILES | aSyn 5UTR act
CCc1ccc(Nc2ncnc3nc[nH]c23)cc1 | -70*
CCc1ccc(NC(=O)Nc2cccc(OC)c2)cc1 | -199*
COc1cccc(C(=O)/C=C2\Sc3ccccc3N2C)c1 | -131*
COc1ccc(NC(=O)Nc2nnc(C(C)(C)C)s2)cc1 | -67*
COc1ccc(C2=NN(C(C#N)c3ccc(OC)c(OC)c3)C(c3ccccc3)C2)cc1 (stereo not given) | -172*
COc1cc(Cl)ccc1OCc1cc(C(=O)N2C[C@@H]3CCC[C@H]2C3)no1 | -176*
O=C(/C=C/Nc1ccc(F)c(Cl)c1)c1ccco1 | -148*
CC(=C/c1ccccc1)/C=C1/SC(N2CCOCC2)=NC1=O | -102*
Cc1ccc2c(C)c(C(=O)N3CCN(Cc4ccc5c(c4)OCO5)CC3)oc2c1C | -63*
Cc1nc2ccc(NC(=O)Cc3c(F)cccc3Cl)cc2s1 | -126*
Brc1ccc2c(c1)OCCOCCOc1cc(Br)ccc1OCCOCCOCCO2 | 73
CCOC(=O)C1CCN(C(=O)c2cc3c(ccc4ccccc43)o2)CC1 | -115*
CCN(CC)c1ccc(/C=N/NC(=S)NCc2ccc(OC)cc2)cc1 | -76*
Cc1cc2[nH]c3c(c[n+](C)c4ccccc34)c2cc1C | 101
CCCCCOC(=O)NCC(O)c1ccccc1 (stereo not given) | -128*
Cc1ccc(NC(=O)CCCc2ccccc2)c([N+](=O)[O-])c1 | -76*
O=C(Nc1ccc([N+](=O)[O-])cc1)c1ccccc1F | -154*
CCOc1ccc(C(=O)NC(=S)Nc2cccnc2)cc1 | -135*
O=C(CSc1nc2ccccc2s1)N1CCCCC1 | -110*
Cc1c(-c2ccccc2)[nH]n2c(=O)c3c(nc12)CCCC3 | -166*
Cn1cccc1/C=N/NC(=O)c1cc2ccccc2cc1O | -82*
COc1ccc(NC(=O)c2ccc3[nH]c(C)c(C)c3c2)cc1 | -101*
CN(C)c1ccc(-c2nc3ccccc3n2C)cc1 | 61
O=C(NC1CCCC1)c1cc(-c2ccc(Cl)cc2)on1 | -234*
Cc1c(Cc2ccc3c(c2)OCO3)sc(NC(=O)c2ccc3ccccc3c2)c1C(N)=O | -80*
SMILES | aSyn 5UTR act
CCn1c(C)nc2cc(C(=O)NNC(=S)Nc3ccc(F)cc3)ccc21 | -126*
Cc1c(O)ccc(/C(Cc2ccc3ccccc3n2)=N\O)c1O | -76*
COc1ccccc1N1CCN(/N=C/c2cccc(OC)c2O)CC1 | -67*
O=C(N/N=C/c1ccc2c(c1)OCO2)c1cccs1 | -135*
Cc1ccc2c(c1)C1CN(C)CCC1N2C(=O)Nc1ccc(Cl)cc1 (stereo not given) | -66*
N#Cc1c(NC(NC(=O)c2ccco2)C(=O)c2ccccc2)sc2c1CCCC2 (stereo not given) | -77*
CCOC(=O)c1csc(NC(=O)C2=COCCO2)n1 | -87*
CCc1ccc(NC(=O)N2CCC(c3ccccc3)C2)cc1 (stereo not given) | -172*
O=C(c1ccc2ccccc2c1)N1CCc2ccccc21 | -100*
CCCCCOc1ccc(/C=C/c2c([N+](=O)[O-])c(=O)n(C)c(=O)n2C)cc1 | -175*
Cc1occc1C(=O)NC1CCCCCCC1 | -77*
CSC(=S)N/N=C/c1ccc(N(C)C)cc1 | -96*
Cc1cc(CN2CCCC(C(=O)Nc3ccc(-c4nc5ccccc5[nH]4)cc3)C2)n[nH]1 (stereo not given) | -121*
COc1cccc(/C=C/C(=O)c2ccc[nH]2)c1 | -305*
CSc1cccc(NCc2ccc([N+](=O)[O-])cc2)c1 | -63*
O=C(NN=C1c2ccccc2-c2ccccc21)c1ccccn1 | -134*
CC(=O)Cn1cnc2c(cnn2-c2ccc(C)c(C)c2)c1=O | -106*
O=C1C2C3C=CC(CC3)C2C(=O)N1/N=C/c1c[nH]c2ccccc12 (stereo not given) | -92*
Clc1ccccc1-c1ncc2ccccn12 | -98*
O=C(NC(=S)NC1CCCC1)c1ccccc1 | -126*
Cc1[nH]n(-c2ccccc2)c(=O)c1N=Nc1c(O)cc(S(=O)(=O)N(C)C)c2ccccc12 | 71
COc1ccccc1N1CCN(c2ccnc3cc(Cl)ccc23)CC1 | 87
O=C1/C(=C/c2ccc(F)cc2)CCC1C1CCCC1 (stereo not given) | -133*
COC(=O)c1ccc2nc(NC(=O)C3CCCCC3)sc2c1 | -105*
CC(=O)CCSc1ncnc2sc(-c3ccccc3)cc12 | -174*
SMILES | aSyn 5UTR act
COc1ccc(C(=O)NC(=O)COC(=O)c2ccc3ncsc3c2)cc1 | -82*
Cc1cc2nn(-c3ccccc3)nc2cc1NC(=O)c1cccs1 | -196*
CCOc1ccc(-c2nc(C#N)c(NC3CC3)o2)cc1 | -95*
CCOc1ccc(C2=Nn3c(nnc3-c3ccccc3OC)SC2)cc1 | 109
Cc1cc(NC(=O)c2cccs2)ncc1NC(=O)c1cccc(F)c1 | -129*
CCOC(=O)c1cc(C(=O)Nc2ccc(C)c(F)c2)nn1C | -224*
O=C(NNc1nc2ccccc2s1)Nc1ccccc1 | -255*
CCOC(=O)N1CCN(C(=O)c2cc(COc3ccc(F)cc3F)on2)CC1 | -65*
CC(=O)Nc1nc2ccccc2n1Cc1ccccc1Cl | 87
CCNC(=S)NNC(=O)c1cc(-c2cccc(OCC)c2)nc2ccccc12 | -89*
CCOC(=O)c1sc(NC(=O)c2ccccc2)cc1C | -181*
Cc1cnc(NC(=O)CCc2ccccc2)s1 | -383*
CC(=O)c1c(C)[nH]c(C(=O)Nc2nc(C)cs2)c1C | 86
N/C(=N\OC(=O)c1cccs1)c1cccnc1 | -92*
CCNc1nc(C)c2cc(Br)c(=O)n(CC)c2n1 | 76
CN(/N=C/c1ccc2c(c1)OCO2)c1ccccc1 | -169*
COc1cccc(/C=C/C(=O)OCC(=O)N2c3ccccc3NC(=O)C2(C)C)c1 | -70*
Cc1ccc2c(CNCc3ccco3)cc(=O)oc2c1 | -65*
CCOC(=O)C1=C(COC(=O)c2cccc(N(C)C)c2)NC(=O)NC1C (stereo not given) | -136*

Screening results: PubChem BioAssay, Broad Institute
